Assay results: PubChem BioAssay AID1159580 (chemical genetic matrix, 2015)
Screen size: about 5,500 compounds; about 2,000 (36%) were called active. Inconclusive results (about 18%) are left out. No stated cut-off is given here; in the data, active means normalized growth mostly below about 0.91 (no sharp cut-off); inconclusive means no clear call, values can overlap the other calls; inactive means mostly above about 0.92. This is one part of the list.

Experiment: chemical genetic growth profiling, strain panel (AID 1159580);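 further: tested at 20 µM; growth read once vehicle control cultures reached saturation at 30 °C; 1 = growth at the plate median or of vehicle wells; lower values mean less growth of the strain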
Details: growth OD

Measured: normalized growth

CC(=O)NC(=O)/C(C#N)=C/N1CCN(Cc2ccccc2)CC1
inactive: S. cerevisiae deletion strains, locus YAL013W, strain DEP1, hits give low values 0.987 | S. cerevisiae deletion strains, locus YBR229C, strain ROT2, hits give low values 0.989 | S. cerevisiae deletion strains, locus YDL101C, strain DUN1, hits give low values 1.01 | S. cerevisiae deletion strains, locus YDL134C, strain PPH21, hits give low values 1.01 | S. cerevisiae deletion strains, locus YDR150W, strain NUM1, hits give low values 0.969 | S. cerevisiae deletion strains, locus YEL061C, strain CIN8, hits give low values 0.996 | S. cerevisiae deletion strains, locus YGR078C, strain PAC10, hits give low values 0.994 | S. cerevisiae deletion strains, locus YHR030C, strain SLT2, hits give low values 0.947 | S. cerevisiae deletion strains, locus YHR087W, strain rtc3, hits give low values 0.994 | S. cerevisiae deletion strains, locus YJR043C, strain POL32, hits give low values 0.976 | S. cerevisiae deletion strains, locus YJR075W, strain HOC1, hits give low values 1.01 | S. cerevisiae deletion strains, locus YKL190W, strain CNB1, hits give low values 1 | S. cerevisiae deletion strains, locus YLR039C, strain RIC1, hits give low values 1.01 | S. cerevisiae deletion strains, locus YLR058C, strain SHM2 (second series), hits give low values 0.988 | S. cerevisiae deletion strains, locus YLR085C, strain ARP6, hits give low values 1.07 | S. cerevisiae deletion strains, locus YLR262C, strain YPT6, hits give low values 0.982 | S. cerevisiae deletion strains, locus YML094W, strain GIM5, hits give low values 1.01 | S. cerevisiae deletion strains, locus YMR219W, strain ESC1, hits give low values 1 | S. cerevisiae deletion strains, locus YMR263W, strain SAP30, hits give low values 0.997 | S. cerevisiae deletion strains, locus YMR307W, strain GAS1, hits give low values 1.11 | S. cerevisiae deletion strains, locus YNL128W, strain TEP1, hits give low values 0.981 | S. cerevisiae deletion strains, locus YNL153C, strain GIM3, hits give low values 0.977 | S. cerevisiae deletion strains, locus YNL298W, strain CLA4 (second series), hits give low values 0.95 | S. cerevisiae deletion strains, locus YNL322C, strain KRE1, hits give low values 0.991 | S. cerevisiae deletion strains, locus YNR030W, strain Alg12, hits give low values 0.987 | S. cerevisiae deletion strains, locus YPL055C, strain LGE1, hits give low values 1.05 | S. cerevisiae deletion strains, locus YPL241C, strain CIN2, hits give low values 0.989 | S. cerevisiae deletion strains, locus YPR135W, strain CTF4, hits give low values 0.886 | S. cerevisiae strains, strain wild type, hits give low values 0.974
